# Assay outcomes (PubChem BioAssay)
# The list is not random: actives were taken first. Their share in the collection is about 19%.
# ELG1 repair inh – inhibitors of ELG1-dependent DNA repair in HEK293T cells. HEK293T ELG1-luciferase reporter, luminescence, 16 h; DNA damage induced by 5-fluorouridine. Potency, µM (highest dose often 46.1 µM), for inactives: at the top dose activity change, negative = inhibition, most hits filed as inhibitors. hit rate 2.3% among 330,000. AID 504467; further: potency means the concentration at half of the fitted maximal effect; nearly all actives have a fitted effect of over 55% in size
#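 5-Fluorouridine DNA damage + compound/DMSO, 2,000 cells/well, 16 h, 37 °C/5% CO2. ONE-Glo, 30 min RT, luminescence. Readout = decrease in reporter signal.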
# HT1080 IDH1KD tx – kills HT-1080 cells with IDH1 knockdown; HT-1080 IDH1 knockdown viability, ATP luminescence, 48 h; Potency, µM (highest dose often 46.1 µM), without a hit: at the highest dose activity, negative = toxicity, usual class: cytotoxic; hit rate 2% among 360,000;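 further: potency means the concentration at half of the fitted maximal effect; 0% = DMSO wells and -100% = cell-free medium wells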
#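 Viability of IDH1-knockdown HT-1080 fibrosarcoma cells was assessed by CellTiter-Glo after 48 h at 37 °C with titrated compound; concentration-effect curves were classified by fit quality and response size.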
# DT40 TDP1 CPT – DT40-hTDP1 cell growth loss with CPT; chicken DT40 Tdp1-/-;hTDP1 cells + 20 nM CPT, ATP luminescence, 48 h; Potency, µM (titrated, usually from 46.2 µM), without a hit: at the top dose activity change, negative = growth inhibition, most hits filed as inhibitors; hit rate 12% among 420,000; AID 686979; further: potency means the concentration at half of the fitted maximal effect; nearly all actives have a fitted effect of over 55% in size
#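 Chicken DT40 Tdp1-/- cells stably complemented with human TDP1 were seeded at 400 cells/well in medium containing 20 nM camptothecin, exposed to pin-transferred compounds, and grown at 37 °C for at least 48 hr. Viability was read as ATP luminescence.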
# HT1080-NT tox – kills 2HG-producing HT-1080-NT fibrosarcoma cells. HT-1080-NT fibrosarcoma viability, CellTiter-Glo ATP luminescence, 48 h. Potency, µM (series often up to 46.1 µM), for the others: at the highest dose activity, negative = less viability, actives largely listed as cytotoxic. hit rate 1.6% among 360,000. AID 686970;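 further: NT is the 2HG producing partner of a matched IDH1 knockdown line; potency means the concentration at half of the fitted maximal effect; 0% = DMSO-treated cells and -100% = media-only wells without cells; nearly all actives have a fitted effect of over 55% in size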
#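 Read-out is CellTiter-Glo luminescence after 10 minutes at room temperature, following 48 hours' compound treatment of HT-1080-NT cells (750 cells/well, RPMI, 5% FBS, 37 degrees C).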
# TDP1 cell noCPT – qHTS for Inhibitors of human tyrosyl-DNA phosphodiesterase 1 (TDP1): qHTS in cells in absence of CPT. DT40 Tdp1-/- hTDP1 cells, no CPT, ATP luminescence, 48 h. Potency, µM (doses to about 46.2 µM), inactives show top-dose activity change, negative = growth inhibition, most hits filed as inhibitors. hit rate 15% among 420,000; further: potency means the concentration at half of the fitted maximal effect; nearly all actives have a fitted effect of over 55% in size
#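 Chicken DT40 Tdp1-/- cells stably complemented with human TDP1 were seeded at 400 cells/well with DMSO in place of 20 nM camptothecin. After compound pinning, cells grew at least 48 hr at 37 °C; viability read by CellTiter-Glo luminescence.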
# IL-1B inflam inh – inhibitors of inflammasome signaling (IL-1 beta secretion) | hit rate 4.7% among 360,000 | activity change, % at 57.5 µM | THP-1 LPS/ATP IL-1B secretion, AlphaLISA, 16 h; active compounds read low | AID 743279; in the data active means activity change below about -50%; inconclusive means mostly about -30% to -49%
#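 Secreted IL-1B measured by AlphaLISA bead assay after 16 h compound exposure of THP-1 cells; compounds (final up to 57.5 uM) added 1 h before LPS (250 ng/mL) and ATP (1.25 mM) stimulation; lower signal means less secretion.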
# Active calls of the source: *; ? = inconclusive; . = no result given. Unless noted, the call rests on the fitted dose curve; in most records, active means well fitted curve in the direction sought with a large enough effect; inconclusive means small, poorly fitted or top-dose-only effect, or another doubt; inactive means no such curve, though single readings can be large; an effect the other way counts as inactive or inconclusive. Unless noted, on the % scale 0 is the no-effect control and ±100 the full control effect.
SMILES,ELG1 repair inh,HT1080 IDH1KD tx,DT40 TDP1 CPT,HT1080-NT tox,TDP1 cell noCPT,IL-1B inflam inh
COc1cc2c(cc1OC)C(C)N(C(=O)c1cc(C)on1)CC2 (stereo unspecified),9%,1.5µM*,0.82µM*,?,1µM*,36
CCOc1cccc(-c2nnc3sc(C4CCCCC4)nn23)c1,21µM*,-7%,?,-2%,?,?
O=C(CSc1nnc(-c2cccs2)n1Cc1ccco1)Nc1ccc2c(c1)OCO2,15µM*,-8%,-9%,-6%,-23%,-19
Cc1c(C(=O)NCc2cccnc2)sc2nc(-c3ccc(F)cc3)cn12,?,0%,?,-1%,13µM*,-3
O=C1CC(=C2c3ccccc3-c3ccccc32)C(=O)N1CCCCN1CCN(c2ccccc2)CC1,-11%,?,18µM*,?,16µM*,-26
Cc1nnc(SCC(=O)NC2CCCc3c2cnn3-c2ccccc2F)o1 (stereo unspecified),5%,1%,-6%,-1%,19%,6
Cc1cc(C)cc(NC(=O)CCc2c(C)nn(-c3ccc(N4CCCCC4)nn3)c2C)c1,?,-1%,?,-7%,?,-17
CCOC(=O)N1CCN(S(=O)(=O)c2ccc3c(c2)CC(C)N3C(C)=O)CC1 (stereo unspecified),-1%,-5%,-28%,-1%,?,13
COc1ccc(-c2nc(CS(=O)CC(=O)NC3CCCc4ccccc43)c(C)o2)cc1OC (stereo unspecified),?,0%,?,-1%,?,-17
S=C(NCCCN1CCOCC1)NN=C1c2ccccc2-c2ccccc21,.,?,5.8µM*,-24%,5.8µM*,-14
CCOc1ccccc1-c1nc(-c2cc3ccccc3nc2OC)no1,?,-16%,16µM*,-5%,23µM*,-5
CCc1ccc(C(O)c2ncc(-c3ccc(Cl)cc3)[nH]2)cc1 (stereo unspecified),.,-18%,?,-26%,?,3
COc1cc(CNC(=O)c2cnc(SC)nc2-c2ccccc2)cc(OC)c1OC,.,.,0%,.,?,.
Cc1ccc(-c2nnc(SCC(=O)N/N=C/c3c(C)nn(-c4ccccc4)c3C)n2-c2ccc(C)cc2)cc1,?,-26%,?,-24%,?,2
O=C(C[C@H]1C/C=C\CC[C@H](Cc2ccc(F)cc2)C(=O)O[C@@H](c2ccccc2)CNC1=O)N[C@H](CO)Cc1ccccc1,21µM*,-7%,?,-17%,?,-15
CCOC(=O)c1oc2ccccc2c1NC(=O)c1ccco1,0%,1%,?,-1%,?,-25
O=C(O)c1cn(-c2ccc(F)cc2)c(=O)c2ccccc12,0%,20%,41%,8%,1%,21
c1cncc(-c2nc3ccccn3c2Nc2ccc3c(c2)OCCO3)c1,18%,-5%,?,3%,12µM*,-24
COc1ccc(S(=O)(=O)Cc2ccc(C(=O)NCc3ccc(C)cc3)o2)cc1,?,-12%,-13%,5%,23µM*,-17
Cc1ccc(/C=c2/sc3nnc(-c4ccccc4Cl)n3c2=O)o1,3%,1%,?,7%,12µM*,0
CCCc1cc(C(=O)Cc2ccc(F)cc2)c(O)cc1O,-2%,21µM*,?,23µM*,?,20
Cc1cc(C)cc(N2CCn3c2nc2c3c(=O)n(CCc3ccccc3)c(=O)n2C)c1,.,.,0%,.,-3%,.
O=C(O)C1C=CC(C(=O)O)c2ccccc21 (stereo unspecified),.,-2%,0%,1%,-1%,0
